± gives the standard deviation of the averaged measurements.
Tests used:
[1] = tested on: DLD1; experiment: cell viability (CellTiter-Glo) relative to plate median (fraction of plate median); higher = more viable cells; settings: 5 µM; treatment time 24 h; reporter: 7TFP
In short: (§1)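 Colorectal cancer lines with stably integrated lentiviral TCF/Wnt firefly luciferase reporters received library compounds at a final 5 µM, 24 h after seeding into 384-well plates, for a 24 h exposure. Reported figures are plate-median-normalised firefly luciferase or CellTiterGlo luminescence per well. They average two independent replicates.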

[2] = tested on: HCT116; experiment: as above; settings: 5 µM; treatment time 24 h; reporter: TCF4/Wnt
In short: as §1

[3] = tested on: SW480; experiment: as above; settings: 5 µM; treatment time 24 h; reporter: 7TFP
In short: as §1

[4] = tested on: DLD1; experiment: TCF/Wnt firefly luciferase reporter signal relative to plate median (fraction of plate median); higher = higher Wnt reporter signal; settings: 5 µM; treatment time 24 h; reporter: 7TFP
In short: as §1

[5] = tested on: SW480; experiment: as above; settings: 5 µM; treatment time 24 h; reporter: 7TFP
In short: as §1

SMILES	cell viability [1]	cell viability [2]	cell viability [3]	TCF/Wnt firefly luciferase reporter signal [4]	TCF/Wnt firefly luciferase reporter signal [5]
CC[C@]1(O)C[C@@H]2CN(CCc3c([nH]c4ccccc34)[C@@](C(=O)OC)(c3cc4c(cc3OC)N(C)[C@H]3[C@@](O)(C(=O)OC)[C@H](OC(C)=O)[C@]5(CC)C=CCN6CC[C@]43[C@@H]65)C2)C1	0.879 ± 0.16	0.477 ± 0.019	1.1 ± 0.035	0.803 ± 0.15	0.867 ± 0.2
C[C@]12CCC3c4ccc(OC(=O)c5ccccc5)cc4CCC3C1CCC2=O (stereo not given in full)	1.05 ± 0.05	1.01 ± 0.021	0.991 ± 0.011	0.978 ± 0.045	0.989 ± 0.058
C=CCCCCCCCCCCCC(O)CC(O)COC(C)=O (stereo not given)	0.995 ± 0.0071	0.9555 ± 0.0064	1.005 ± 0.0071	0.866 ± 0.1	0.962 ± 0.021
Cc1cc(C(C)(C)C)cc(C)c1CC1=NCCN1	1.095 ± 0.0071	1.06 ± 0.035	1.07 ± 0.057	0.9565 ± 0.0064	0.991 ± 0.098
C=C1C(=O)O[C@H]2[C@H]1CC/C(C)=C/CC[C@@]1(C)O[C@@H]21	0.84 ± 0.12	0.998 ± 0.017	0.886 ± 0.044	0.825 ± 0.096	0.836 ± 0.049
NC(=O)NC(=O)Cc1ccccc1	1.02 ± 0.014	1.16 ± 0.035	1.02 ± 0.037	1.12 ± 0.064	0.94 ± 0.08
O=CNc1ccccc1C(=O)O [N-Formylanthranilic acid]	0.936 ± 0.018	1.02 ± 0.021	0.92 ± 0.088	0.954 ± 0.12	0.689 ± 0.13
C=C1C[C@H]2[C@@H]3C=C(C)C4=CC(=O)CC[C@]4(C)[C@H]3CC[C@]2(C)[C@@]1(OC(C)=O)C(C)=O	0.99 ± 0.042	1 ± 0.11	1.01	0.986 ± 0.076	0.902 ± 0.094
C=CCc1ccccc1OCC(O)CNC(C)C (stereo not given)	1.03 ± 0.055	1.04 ± 0.035	0.961 ± 0.035	1.1 ± 0.27	0.852 ± 0.077
Cn1c(=O)c2c(ncn2CC(O)CO)n(C)c1=O (stereo not given)	0.916 ± 0.016	0.996 ± 0.049	0.989 ± 0.03	1.09 ± 0.14	1.09 ± 0.05
COCCCOc1cc(C[C@@H](C[C@H](N)[C@@H](O)C[C@H](C(=O)NCC(C)(C)C(N)=O)C(C)C)C(C)C)ccc1OC	0.99 ± 0.029	0.962 ± 0.068	0.974 ± 0.0057	0.991 ± 0.07	1.07 ± 0.021
CC/C(=C(/CC)c1ccc(O)cc1)c1ccc(O)cc1	0.959 ± 0.072	0.845 ± 0.021	0.982 ± 0.11	1.06 ± 0.18	1.13 ± 0.028
COC(=O)C[C@H]1C(C)(C)C2(O)OC34CC2C(=O)[C@]1(C)C3CC[C@]1(C)C4=CC(=O)O[C@H]1c1ccoc1 (stereo partly drawn) [8beta-HYDROXYCARAPIN, 3,8-HEMIACETAL]	1.02 ± 0.014	1.07 ± 0.11	0.9895 ± 0.0092	0.866 ± 0.067	0.816 ± 0.019
Cc1oc(C(C)O)c2c1C(=O)c1c(O)cccc1C2=O (stereo not given) [Bhimamycin A]	1.14 ± 0.014	0.958 ± 0.06	1.23 ± 0.13	0.9925 ± 0.0092	1.07 ± 0.042
CC(=O)O[C@@H]1C[C@@]2(C)C(CC[C@@H]2C(C)=O)C2CCC3=CC(=O)CC[C@]3(C)C21 (stereo not given in full)	0.943 ± 0.019	1.09 ± 0.042	0.976 ± 0.024	1.02 ± 0.031	0.965 ± 0.033
CC(C)[N+](C)(CCOC(=O)C1c2ccccc2Oc2ccccc21)C(C)C	0.979 ± 0.021	1.01 ± 0.14	0.984 ± 0.017	1.06 ± 0.1	1.04 ± 0.06
COC(=O)C(N)CS (stereo not given)	0.972 ± 0.054	0.965 ± 0.092	1 ± 0.036	0.836 ± 0.039	0.91 ± 0.03
CC(=O)Oc1ccc(-c2cc(=O)c3c(OC(C)=O)cc(OC(C)=O)cc3o2)cc1	0.993 ± 0.038	0.934 ± 0.093	0.9365 ± 0.005	1.01 ± 0.021	0.926 ± 0.011
Cc1c(N(C)C)c(=O)n(-c2ccccc2)n1C	0.898 ± 0.025	0.981 ± 0.13	0.991 ± 0.069	1.1 ± 0.028	0.821 ± 0.057
CC(C)NCC(O)c1ccc(O)c(O)c1 (stereo not given)	0.963 ± 0.11	1.04 ± 0.074	0.999 ± 0.016	1.02 ± 0.08	1.1 ± 0.042
CC1=NN(c2ccccc2)C(=O)C1	1.03 ± 0.054	0.921 ± 0.021	1.03 ± 0.06	0.979 ± 0.14	1.01 ± 0.025
C[C@@H]1C[C@H]2[C@@H]3C[C@H](F)C4=CC(=O)C=C[C@]4(C)[C@@]3(F)[C@@H](O)C[C@]2(C)[C@@]1(O)C(=O)CO	1.05 ± 0.057	0.889 ± 0.02	1.03 ± 0.028	1.02 ± 0.14	0.986 ± 0.076
COc1ccc(-c2cc(=O)c3c(O)c(OC)c(OC)c(OC)c3o2)cc1	1.01 ± 0.032	1.04 ± 0.072	1.02 ± 0.055	0.953 ± 0.062	1.01 ± 0.021
Oc1ccc(O)cc1	0.839 ± 0.11	0.856 ± 0.022	0.959 ± 0.1	1.14 ± 0.14	1.04 ± 0.2
CC(=O)O[C@H]1C[C@@H]2CC[C@@H]3[C@H](CC[C@@]4(C)[C@H]3C[C@H]([N+]3(C)CCCCC3)[C@@H]4OC(C)=O)[C@@]2(C)C[C@@H]1N1CCCCC1	0.976 ± 0.077	1.03	1.004 ± 0.0092	1.03 ± 0.1	1.1 ± 0.014
CCCCC[C@@H](O)[C@H]1C(=O)O[C@H](C)[C@@H](O)/C=C/C=C/C=C/C=C/C=C(\C)[C@@H](O)C[C@H](O)C[C@H](O)C[C@H](O)C[C@H](O)C[C@H](O)C[C@@H]1O	1.02	1.05 ± 0.05	0.989 ± 0.03	1.01 ± 0.022	1.09 ± 0.078
NC1(C(=O)O)CCCC1	0.9495 ± 0.00071	1.02 ± 0.035	0.9955 ± 0.0064	1.02 ± 0.081	1.055 ± 0.0071
O=c1c(O)c(-c2ccc(O)cc2O)oc2cc(O)cc(O)c12	1.11 ± 0.11	1.155 ± 0.0071	1.15	1.11 ± 0.099	1.11 ± 0.15
CC(=O)O[C@]1(C(C)=O)CC[C@H]2[C@@H]3C=C(Cl)C4=CC(=O)CC[C@]4(C)[C@H]3CC[C@@]21C	0.905 ± 0.016	0.972 ± 0.082	1.04 ± 0.042	0.9805 ± 0.0064	1.06 ± 0.088

— the supplement of paper PMC6522484
